Source: the supplement of paper PMC6555819

These sequences were tested on VDR homodimer (NR concentration 270 nM) (assay: PBM binding z-score (relative to random genomic background probes); higher = stronger binding; sequences stand for … in GC…GCGATTGACAGCGTAGAATGAAGG).
Method in brief: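 On custom Agilent 4×180K arrays, double-stranded probes with 34-nt variable regions carried direct-repeat seeds, single-nucleotide variants, half-site ablations or random human genomic background. Ligand-free nuclear receptor dimers were applied for 1 h, and binding was read with antibodies against each partner (one per run). Binding z-scores come from regression-normalized fluorescence, with the random background probes as reference.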
TAGCCTCGGTCATGCGGGCCAGTATAGTGTCGGC gave a PBM binding z-score of -0.697.
Sequence ATATGTAGGTTAGCTGGGGTTATTCAGACTAGGC has a PBM binding z-score of 1.65.
CATACAGGGTCAGCTATGCCAGAGTAGGGACGGC gave a PBM binding z-score of 1.06.
In the case of TCATATAGGTAAATGCTAGGTGAAAATCCGATCT, the PBM binding z-score is reported as 0.374.
ATCTCTGGGTAAAGATAGTTCAGTGAATGCAAAT showed a PBM binding z-score of 0.45.
For CGATCTAGGTCAGAACAGGACAGTGAAGGATGAT, the PBM binding z-score was -0.107.
AGAATAAGGTTACCAAAGATCAGGGAAACGCTTG was tested, and the PBM binding z-score was 0.232.
TGAATGAGGTTATAAGATCCGGGAACGTTGCAAA gave a PBM binding z-score of 0.411.
Work on ATCTCTAGGAAACCAAGTTCAGTGAATGCCGAAC yielded a PBM binding z-score of 2.72.
TCTTATAGATCAAGCAGGTTAAGAAAGCCTGAGT showed a PBM binding z-score of 0.389.
With TCTAGCAGGCCAGAGGGTCTCTCAAGAGGTACGG the PBM binding z-score was -0.83.
For GCTGCAAGGTCAGGTTGGTCAGCTAACGGGTACG, the PBM binding z-score was 1.23.
CAGCTTAGGTCAGGGCCAGTATAGGAGGAACGTT gave a PBM binding z-score of 0.105.
Work on GCATGTAGATCAAGGTTAAGAAAGACTAAGCTAA yielded a PBM binding z-score of -0.573.
ATCTCTAGGTAACCAAGTGCAGTGAATGCCGAAC showed a PBM binding z-score of 0.337.
For CCTACTGGTCCAAAAAGGTCATTGATGCCGATAA, the PBM binding z-score was 3.81.
Sequence CCTATTAGTCGACCATAAGGGCAACCGAAGCTCG has a PBM binding z-score of 0.533.
With CCGACTGGGGCATAAGGTTATCATAAGCCAGCCC the PBM binding z-score was 0.13.
